Screening results (PubChem)
An excerpt weighted towards active compounds, which were near 1.7% of everything screened.
GLP-1R agonist = agonists of human GLP-1 receptor. P43220. HEK293 GLP-1R CRE-luciferase, luminescence, 4-6 h; cells express a hypersensitive GLP-1R form. Potency, µM (highest dose often 45.6 µM), inactives show at the top dose activation, actives largely listed as activators. 0.007% of 380,000 active. AID 624172; note: % of control where 0% means no effect
Target sequence (P43220 whole entry, looked up): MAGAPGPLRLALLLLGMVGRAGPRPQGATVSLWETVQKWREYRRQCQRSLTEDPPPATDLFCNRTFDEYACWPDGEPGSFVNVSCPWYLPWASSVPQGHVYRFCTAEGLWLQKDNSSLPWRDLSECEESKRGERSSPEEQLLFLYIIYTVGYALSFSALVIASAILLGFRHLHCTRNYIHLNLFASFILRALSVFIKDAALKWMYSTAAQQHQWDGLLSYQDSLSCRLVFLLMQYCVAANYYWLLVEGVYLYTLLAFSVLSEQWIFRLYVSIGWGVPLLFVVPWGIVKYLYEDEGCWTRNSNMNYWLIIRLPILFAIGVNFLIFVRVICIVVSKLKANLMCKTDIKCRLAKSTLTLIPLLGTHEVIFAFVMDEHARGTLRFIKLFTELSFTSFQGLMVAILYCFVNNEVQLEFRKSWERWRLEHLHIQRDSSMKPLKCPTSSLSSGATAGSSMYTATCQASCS
RGS4 inhibitor = inhibitors of human regulator of G protein signaling 4; P49798; Transcreener GDP fluorescence polarization, RGS4-accelerated GTP hydrolysis; Potency, µM (highest dose often 114 µM), inactives show at the top dose activity change, negative = inhibition, usual class: inhibitors; 0.039% of 390,000 active; AID 504845; note: % is set by controls: 0 for no effect and ±100 for the full control effect; nearly all actives have a fitted effect of over 75% in size
Target sequence (P49798 whole entry, looked up): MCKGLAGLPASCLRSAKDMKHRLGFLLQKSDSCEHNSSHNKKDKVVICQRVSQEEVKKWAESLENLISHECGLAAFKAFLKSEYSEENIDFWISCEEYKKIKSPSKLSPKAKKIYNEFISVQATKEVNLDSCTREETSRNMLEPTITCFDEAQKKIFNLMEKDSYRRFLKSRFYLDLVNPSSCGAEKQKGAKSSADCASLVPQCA
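MLSMR compounds (23 nl, pin-transferred) preincubated 10 min at room temperature with a 500nM (2x) first reagent, then RGS4 at 900nM (2x) plus Transcreener GDP mix added; fluorescence polarization (620/688 nm) read before and after 90 min at 30 °C.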
GLP-1R inv ag = inverse agonists of human GLP-1 receptor. HEK293 GLP-1R CRE-luciferase, luminescence, 24 h; GLP-1R form is constitutively active. Potency, µM (titrated, usually from 38.3 µM), for the others: at the top dose activity change, negative = inhibition, usual class: inhibitors. 1.6% of 410,000 active; note: % is set by controls: 0 for no effect and ±100 for the full control effect; nearly all actives have a fitted effect of over 55% in size
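Cells are plated, allowed 12 hours at 37 deg C, then treated with compounds for 24 hr before luciferase detection reagent is added and luminescence is read after 12 min at room temperature. The HEK293 line carries constitutively active GLP-1R with a cAMP-responsive reporter.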
HEK293 tox = cytotoxic in the GLP-1 receptor inverse agonist counter-screen; HEK293 cAMP-luciferase reporter cells, luminescence, 24 h; Potency, µM (titrated, usually from 38.3 µM), for inactives: top-dose activity change, negative = inhibition, hits mostly inhibitors; 0.13% of 410,000 active;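 note: loss of luciferase light is scored as toxicity; % is set by controls: 0 for no effect and ±100 for the full control effect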
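Here, cytotoxicity is scored as loss of luminescence. The MLSMR collection was tested on cells seeded in medium containing 10% Nu serum, with a 24 hr compound exposure preceded by 12 hours of culture.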
PTHR1 ag = PTHR1 (human) receptor agonism | Q03431 | HEK293 GP2 PTHR1 cells, GloSensor cAMP luminescence, 1 h | Potency, µM (top dose mostly 115 µM), for the others: at the top dose activation, actives largely listed as activators | 0.075% of 410,000 active; note: nearly all actives have a fitted effect of over 55% in size
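HEK-293-derived GP2 cells expressing PTHR1 and a GloSensor cAMP reporter, 3,000/well, plated overnight, given luciferin plus IBMX (each 0.5 mM as added) for 1 h at 37 °C, then compound for 1 h at 37 °C. Luminescence was read after 15 min at room temperature.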
Numbers without * were called inactive; i = inactive; ? = inconclusive; · = no result given; [ ] = dose if it differs, or a comment. Calls come from the whole dose curve; as a rule, active = well fitted curve in the direction sought with a large enough effect; inconclusive = small, poorly fitted or top-dose-only effect, or another doubt; inactive = no such curve, though single readings can be large; an effect the other way counts as inactive or inconclusive. Potency is the fitted concentration of half-maximal effect.

SMILES | GLP-1R agonist | RGS4 inhibitor | GLP-1R inv ag | HEK293 tox | PTHR1 ag
CC1CCN(S(=O)(=O)c2ccc(NC(=O)C3CCN(C(=O)c4ccco4)CC3)cc2)CC1 | 9% | -13% | 2.8µM* | 14% | -16%
C/C=C/c1ccc(OCC(O)CN2CCCCC2CC)c(OC)c1 (stereo not given) | -1% | -8% | 13µM* | 1% | i
CN1C(=O)N(CC(=O)N2CCN(S(=O)(=O)Cc3ccccc3)CC2)C(=O)C12CCCCC2 | -14% | -7% | 1% | -9% | -31%
Cc1ccc(CN2CCCC(CO)(Cc3ccccc3C)C2)s1 (stereo not given) | 8% | -8% | 8.9µM* | ? | -7%
CCN(CC)CCCC(C)Nc1nccc2c(Cl)cccc12 (stereo not given) | -5% | -24% | 4.5µM* | ? | -7%
COc1ccc(/C=C2\OC(=O)c3c(OC)cccc32)cc1OC | 5µM* | 0% | 208% | 389% | -15%[57.5 µM]
COc1ccc(CC(=O)Nc2cc(-c3cn4cccnc4n3)ccc2OC)cc1 | · | -10% | -3% | -5% | i
CCCCNC(=O)c1nc(C2CCN(S(=O)(=O)c3c(OC)cccc3OC)CC2)oc1-c1ccccc1 | · | · | ? | -19% | i
Cn1c(=O)c(/C=C/c2ccccc2)nc2ccccc21 | 15% | 9% | 4% | 114% | -33%
Cc1ccc(CSc2cn(CC(=O)N3CCCC3)c3ccccc23)cc1 | · | -14% | ? | 1% | i
O=C(CSc1nnc(-c2ccc(Cl)cc2)n1Cc1ccco1)NCc1ccc2c(c1)OCO2 | -3% | -11% | 10µM* | -15% | ?
O=S1(=O)C[C@@H](N2CCC[C@@H]2CO)[C@H](COCc2ccccc2)N1 | -1% | · | 2% | 4% | -37%
Cc1ccc(NC(=O)NCC2CCN(Cc3cccc(Cl)c3)CC2)c(Cl)c1 | 1% | -7%[56.9 µM] | ? | -4% | i
CCOC(=O)C1=C(CN2CCN(c3cc(C)ccc3C)CC2)NC(=O)NC1c1ccccc1 (stereo not given) | -2% | 7% | 8.9µM* | -13% | -34%
COc1cc(C(C[N+](=O)[O-])c2c(N)n(C)c(=O)n(C)c2=O)ccc1O (stereo not given) | -3% | -3% | -20% | -4% | -41%
O=C(OCC(=O)N1CCCCC1)c1ccc2ccccc2n1 | 7% | -15% | 0% | 5% | i
Cc1ccc(CNC(=O)CNC(=S)N(Cc2ccccc2)Cc2ccccc2F)cc1 | 10% | -16% | 10µM* | 17% | -22%
O=C(N/N=C/c1c(Cl)cccc1Cl)c1n[nH]c2c1CCCC2 | -3% | -8% | ? | -23% | -25%
Cc1cc(C)c(NC(=O)CN(C)S(=O)(=O)c2ccc3c(c2)c(=O)n(C)c(=O)n3C)c(C)c1 | 1% | 2% | 0% | 7% | -16%
c1ccc2c(c1)OCC(c1csc3ncnc(N4CCCC4)c13)O2 (stereo not given) | -4% | -20% | ? | -4% | -22%
CCc1ccc(NC(=O)NCC2CCN(Cc3cccc(Cl)c3)CC2)cc1 | -8% | 28% | 13µM* | -18% | i
CCCn1c(C(C)Nc2nc(-c3ccc(C)cc3)cs2)nc2ccccc21 (stereo not given) | 6% | -38% | 11µM* | ? | 16%
CN(CCCNC(=O)C1CCC(CNS(=O)(=O)c2ccccc2)CC1)Cc1ccccc1 (stereo not given) | 9% | -11% | 3.5µM* | -1% | i
CNC(=O)C[C@H]1C(=O)N(C2CCCCC2)C[C@@H]1CSC | 4% | · | -3% | 4% | -10%
CCN(CC)c1ccc(CN(C(=O)c2cc(=O)c3ccccc3o2)C2CCS(=O)(=O)C2)cc1 (stereo not given) | · | 21% | 10% | -10% | 9%
SMILES | GLP-1R agonist | RGS4 inhibitor | GLP-1R inv ag | HEK293 tox | PTHR1 ag
CCOC(=O)Cn1c(=O)n(C2CCCCC2)c2nc(-c3ccc(Cl)cc3)nc(C(N)=O)c21 | -5% | -9% | 2% | -13% | 31%
CN(Cc1ccccc1)c1ncnc2c1nc1n2CCCC1 | · | -4% | 8% | -13% | i
COC(=O)c1ccc(C2c3[nH]c4ccccc4c3C[C@H]3C(=O)N(C4CCN(Cc5ccccc5)CC4)CC(=O)N23)cc1 (stereo not given in full) | -1% | 2% | 10µM* | -13% | ?
O=[N+]([O-])c1ccc(CSc2nnc(Cc3ccccc3)n2-c2ccc(F)cc2)cc1 | 23% | -6% | 10µM* | -26% | i
CN(C)c1ccc(NC(=O)Cn2nnc3sc4c(c3c2=O)CCC(C(C)(C)C)C4)cc1 (stereo not given) | · | -5% | -11% | -3% | i
C=CC[C@H](CC(=O)NCCO)C(=O)N[C@H](COC(=O)[C@@H](CC=C)Cc1ccc(F)cc1)Cc1ccccc1 | 4% | 34% | 10µM* | ? | i
Cc1ccc(NC(=O)CN2C(=O)C(c3ccccc3)=NC23CCCCC3)cc1C | · | -10% | ? | -10% | -53%
Cc1ccc(-c2nc(CS(=O)CC(=O)NC(C)CCc3ccccc3)c(C)o2)cc1 (stereo not given) | 0% | -4% | 8.9µM* | -1% | -14%
CCCC1=Nc2cc(C(=O)NCc3ccccc3)ccc2Sc2ccccc21 | · | 16% | 4µM* | -28% | i
Cc1ccc2[nH]c3c(c2c1)CCCC3NCCO (stereo not given) | -4% | 10% | 10µM* | -4% | -21%
COCC(=O)OC/C(O)=C(\C#N)c1nc2ccccc2[nH]1 | 3% | -1% | 5µM* | ? | i
CCc1cccc(-n2c(=O)c3cccnc3n2CC(=O)NCc2ccccc2Cl)c1 | · | -10% | 13% | 1% | i
CCCSc1cc(N2CCN(C)CC2)nc(-c2ccc(OC)cc2)n1 | 2% | -1% | 8.9µM* | -1% | ?
CC(C)(C)C(=O)OCCNc1nc(-c2ccccc2)nc2ccccc12 | -10% | 1% | 13µM* | ? | -33%
CNC(=S)N(Cc1ccc(OC)cc1)C1CC(=O)N(c2ccc(Cl)cc2)C1=O (stereo not given) | -2% | -22% | 11µM* | -16% | -40%
CC[C@@]12C(=O)N(c3cccc(F)c3)C(=O)N1[C@H](c1ccc(F)cc1)[C@@H]1C(=O)N(C3CCCCC3)C(=O)[C@@H]12 | -3% | -10% | ? | -6% | -2%
CCCCN1C(=O)C(O)(CC(=O)c2ccc(C)cc2C)c2cc(Br)ccc21 (stereo not given) | · | 2% | 10µM* | -17% | i
COc1ccccc1CNc1nc(Nc2ccccc2-n2cccn2)c2sccc2n1 | 33% | · | 3.2µM* | -10% | -12%
COC(=O)c1[nH]c2ccc(Br)cc2c1NC(=O)CN1CCCc2ccccc21 | -11% | -49% | 10µM* | -22% | -4%[57.5 µM]
Cc1cc(Br)ccc1NC(=O)COc1cc(=O)n(C)c2ccccc12 | 3% | 9% | 2% | 10% | -2%
Cc1cccc(C)c1NC(=O)c1ccc(-c2ccc(Cl)cc2Cl)o1 | -8% | 13% | 1.6µM* | -2% | -38%[57.5 µM]
COc1ccc(C(=O)Nc2ccc(C)cn2)c(OC)c1 | -18% | 6% | 2µM* | 8% | -77%[57.5 µM]
Cc1cc(C(C)(C)C)c(O)c(C(C)(C)C)c1 | -5% | -2% | 5% | 1% | -34%
